TLR9-MyD88 inh: inhibitors of TLR9-MyD88 association in cells, primary screen, cell-based, CHO, BLA complementation, fluorescence; Toll-like receptor 9 (Homo sapiens) + Myeloid differentiation primary response protein …; CCF4 FRET ratio; inhibition, % at 4.98 µM; 340,000 compounds, 0.21% hits; AID 504734, 2011;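 active = inhibition above the mean over all tested compounds plus 3 SD, cut at about 21% in these data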;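 also: 0% = DMSO only wells and 100% = clavulanate BLA inhibitor control wells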
NOD2 RIPK2 PPI: NOD2-RIPK2 binding disruptors in cells, primary screen, fluorescence, CHO cells, BLA complementation; inhibition, % at 4.98 µM; Receptor-interacting serine/threonine-protein kinase 2 (Homo sapiens), O43353; CCF4 ratio; 360,000 compounds, 0.38% hits; in the data active = inhibition above about 21%;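 also: 0% = vehicle only and 100% = reference blocker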
ABHD5 PLIN5 PPI: ABHD5-PLIN5 interaction inhibitors, primary screen, cell lysate, split luciferase complementation, luminescence. Perilipin-5 (Homo sapiens) + 1-acylglycerol-3-phosphate O-acyltransferase ABHD5 (Homo …. Split G. princeps luciferase complementation, 4 h. inhibition, % at 4 µM. 360,000 compounds, 0.78% hits. AID 602281, 2012;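 active = inhibition above the mean inhibition across every tested compound plus 3 SD, cut at about 22% in these data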;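 also: 0% = DMSO only wells and the 100% control is not disclosed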
Target sequence (Q00G26 whole entry, looked up): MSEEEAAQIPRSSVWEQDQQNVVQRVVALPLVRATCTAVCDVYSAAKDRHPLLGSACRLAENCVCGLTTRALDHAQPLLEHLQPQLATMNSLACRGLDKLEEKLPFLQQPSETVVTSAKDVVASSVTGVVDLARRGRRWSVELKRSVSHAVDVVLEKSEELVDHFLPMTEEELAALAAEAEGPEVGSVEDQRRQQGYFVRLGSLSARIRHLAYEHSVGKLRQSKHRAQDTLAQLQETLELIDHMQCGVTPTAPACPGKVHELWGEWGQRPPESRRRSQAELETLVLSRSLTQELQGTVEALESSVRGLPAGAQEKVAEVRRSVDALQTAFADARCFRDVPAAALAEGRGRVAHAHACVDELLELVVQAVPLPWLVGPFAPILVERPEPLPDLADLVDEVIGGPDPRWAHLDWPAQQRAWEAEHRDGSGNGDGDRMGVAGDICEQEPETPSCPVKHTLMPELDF
Target sequence (Q8WTS1 whole entry, looked up): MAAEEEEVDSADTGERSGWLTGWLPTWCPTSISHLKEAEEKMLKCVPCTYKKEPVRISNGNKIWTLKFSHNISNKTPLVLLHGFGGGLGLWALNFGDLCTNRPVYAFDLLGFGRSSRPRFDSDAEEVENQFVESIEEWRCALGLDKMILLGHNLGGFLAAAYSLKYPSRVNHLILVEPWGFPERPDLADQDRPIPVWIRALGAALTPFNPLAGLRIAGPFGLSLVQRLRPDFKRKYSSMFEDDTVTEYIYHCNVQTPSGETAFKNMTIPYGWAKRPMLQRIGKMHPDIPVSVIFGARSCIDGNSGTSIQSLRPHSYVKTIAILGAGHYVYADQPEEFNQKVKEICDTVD
TLR4 MyD88 comp: inhibitors of TLR4-MyD88 association in cells, primary screen, cell-based, HeLa CL3-4, BLA complementation, FRET ratio | Toll-like receptor 4 (Homo sapiens) + Myeloid differentiation primary response protein … | HeLa CL3-4 TLR4/MyD88 BLA complementation | inhibition, % at 8.4 µM | 200,000 compounds, 0.18% hits | AID 861, 2007; in the data active = inhibition above about 25%;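 also: 0% = vehicle and 100% = reference inhibitor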
NOD2 RIPK2 conf: NOD2-RIPK2 binding disruptors, retest, confirmation, fluorescence, CHO cells, BLA complementation, triplicate. shares compounds with NOD2 RIPK2 PPI. 1,200 compounds, 70% hits. CCF4 FRET. inhibition, % at 4.98 µM;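 active = mean inhibition across replicates above a set limit taken from the earlier primary screen, cut at about 21% in these data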;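 also: 0% = DMSO-only wells and the high end = clavulanate BLA-blocked wells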
NOD2 BLA counter: counter-screen for NOD2-RIPK2 interaction inhibitors: BLA reporter | shares compounds with NOD2 RIPK2 PPI | CHO BLA reporter, CCF4 FRET ratio, counterscreen | inhibition, % at 4.98 µM | 1,200 compounds, 57% hits;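 active = mean inhibition above the low-control mean inhibition plus three low-control SD, cut at about 11% in these data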;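 also: 0% = DMSO only wells and 100% = clavulanate high control wells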
An asterisk follows results filed as active; · = no result given. An excerpt weighted towards active compounds, which were near 1.2% of everything screened.

SMILES	TLR9-MyD88 inh	NOD2 RIPK2 PPI	ABHD5 PLIN5 PPI	TLR4 MyD88 comp	NOD2 RIPK2 conf	NOD2 BLA counter
COc1ccc(NC2=CC(=O)CC(C)(C)C2)cc1OC	-5	23*	2	11	-11	-3
COc1ccc(N2CCN(S(=O)(=O)CCNC(=O)/C=C/c3ccc4c(c3)OCO4)CC2)cc1	1	-22	10	·	·	·
COC(=O)[C@@]12C[C@@H](CC(=O)NCCC(C)C)C(=O)N(Cc3cccc4ccccc34)C1=CCC(C)(C)C2	·	4	4	·	·	·
CN1C(=O)c2ccccc2Sc2ccc(NC(=O)N3CCCC3)cc21	2	2	9	-14	·	·
S=c1[nH]nc(-c2cc3c(s2)-c2ccccc2CC3)o1	12	30*	-45	16	25*	39*
O=C(O)c1ccccc1C(=O)Nc1c(-c2ccccc2)nc2ccccn12	-7	7	6	·	·	·
O=[N+]([O-])c1c(NCCCO)cc(Sc2nc3ccccc3s2)c2nonc12	40*	92*	58*	12	82*	29*
O=C1CSC(c2cn(-c3ccccc3)nc2-c2cc3ccccc3oc2=O)N1Cc1ccccc1 (stereo not drawn)	6	-5	-1	-2	·	·
COc1cc(C(O)c2nc(-c3cccc(C#N)c3)cs2)ccc1F (stereo not drawn)	·	0	9	·	·	·
COc1cccc(/C=C/C(=O)NCc2ccc3c(c2)OCO3)c1	-3	-16	-6	·	·	·
CC(OC(=O)c1ccc(S(C)(=O)=O)c([N+](=O)[O-])c1)C(=O)NC1C2CC3CC(C2)CC1C3 (stereo not drawn)	·	25*	23*	·	65*	8
Cc1ccc(S(=O)(=O)c2ccc(C)cc2)cc1	2	4	1	-2	·	·
CCOC(=O)C1CCN(S(=O)(=O)c2ccc3c4c(cccc24)C(=O)N3CC)CC1	-1	24*	-5	·	24*	24*
COc1ccccc1CN(C(=O)CNC(=O)c1ccco1)C(C(=O)NCC1CCCO1)c1ccc(OC)c(OC)c1 (stereo not drawn)	4	-2	-17	·	·	·
CCOC(=O)CC(NC(=O)c1cc2cccc(OC)c2oc1=O)c1ccc(OC)cc1 (stereo not drawn)	-3	-9	2	·	·	·
O=C(Cn1ncc(Cl)c(Cl)c1=O)N1CCN(S(=O)(=O)c2ccc3ccccc3c2)CC1	11	50*	3	19	68*	15*
O=C(Cc1ccc(Br)cc1)NC1CCSC1=O (stereo not drawn)	-1	-4	-2	6	·	·
Cc1ccc(O)c(C2=Nc3ccccc3N=C(c3ccco3)C2)c1	12	23*	2	-4	8	46*
COc1ccc(C(=O)/C=C/c2ccc(O)cc2)c(O)c1CC=C(C)C	5	3	-16	-6	·	·
COc1ccc(Nc2nc3cc(C)ccc3cc2C#N)cc1	4	21*	-8	·	6	17*
CC[C@@]1(O)C(=O)OCc2c1cc1n(c2=O)Cc2cc3c(N)cccc3nc2-1	1	-1	-7	·	·	·
Cc1ccc(CC(NC(=O)c2ccccc2)C(=O)NC(CC(C)C)C(=O)O)cc1 (stereo not drawn)	11	59*	-6	11	-2	1
CCO[C@H]1OC(C(=O)NCc2ccccc2)=C[C@@H](c2ccc(Br)cc2)[C@@H]1CCCO	0	29*	2	3	-20	-5
Cc1cccc(C)c1N1CCN(C(c2cc3ccccc3o2)c2nnnn2C(C)(C)C)CC1 (stereo not drawn)	·	21*	-6	·	-4	-5
CC(=O)Nc1ccc(N2C(=O)c3cccc4c(O)ccc(c34)C2=O)cc1	17	27*	-5	·	25*	28*
SMILES	TLR9-MyD88 inh	NOD2 RIPK2 PPI	ABHD5 PLIN5 PPI	TLR4 MyD88 comp	NOD2 RIPK2 conf	NOD2 BLA counter
CC1=NOC(=O)/C1=C\c1ccc(-c2ccc(Cl)c(C(=O)O)c2)o1	-3	-5	9	4	·	·
COc1ccc(C2C(C(=O)NCCCN3CCOCC3)c3ccccc3C(=O)N2c2ccc(OC)cc2)cc1 (stereo not drawn)	1	24*	5	-12	4	-3
CC(/C=C/c1ccc(N(C)C)cc1)=N/N=C1/NC(=O)CC(C(=O)Nc2ccc(Cl)cc2)S1 (stereo not drawn)	14	24*	8	7	19	32*
CN1C(=O)[C@H]2[C@@H](c3ccc(F)cc3)N3C(=O)c4ccccc4NC(=O)[C@@]3(C)[C@H]2C1=O	5	22*	-4	·	-2	0
CCCCN(C)C(=O)c1nc2ccccn2c1CN1CCN(C/C=C/c2ccccc2)CC1	1	3	1	-6	·	·
CCN(CC)CCNC(=O)C1(O)c2cc(Br)ccc2NC(=O)N1c1ccccc1 (stereo not drawn)	-2	-7	2	·	·	·
O=C(NCc1ccccc1)C(c1ccccc1)n1c(-c2ccncc2)nc2ccccc21 (stereo not drawn)	·	12	6	·	·	·
O=c1c2ccc(F)cc2sn1-c1ccccc1	14	36*	72*	·	46*	8
COc1ccc(C2CC(c3ccccc3)=NN2C(=O)COC(=O)c2cccc(N)c2)cc1 (stereo not drawn)	-10	-8	-6	·	·	·
CCCCn1c(=O)[nH]c(=O)c2c1nc(Cn1ncc(Cl)c(Cl)c1=O)n2CCC	16	40*	12	·	55*	13*
Cc1cccc(CNC(=O)c2ccc(NC(=O)C3=CSCCO3)cc2)c1	5	0	-5	·	·	·
CC1=CC(=O)C(C(C)C)=C/C1=N/OS(=O)(=O)c1ccccc1	6	59*	22	·	37*	0
N=c1c(S(=O)(=O)c2ccc(Br)cc2)cc2c(=O)n3ccccc3nc2n1Cc1ccccc1	3	-6	3	·	·	·
CCOc1ccc(CNS(=O)(=O)c2cc(-c3cc(C)no3)ccc2OC)cc1OC	1	2	-1	·	·	·
COc1ccc(CN2CCn3ncc(C(=O)Nc4ccccc4)c3C2=O)cc1	-1	22*	-14	-4	-7	-3
NC(=O)CC(NC(=O)c1ccc(Br)cc1)c1ccc(NC2CCCCCCC2)c([N+](=O)[O-])c1 (stereo not drawn)	0	-1	-5	·	·	·
COc1ccc(C2CC(c3c(O)cc(C)oc3=O)=NCCS2)c(OC)c1 (stereo not drawn)	16	23*	-13	10	15	4
CC(=O)Nc1ccc(-c2ccnc3c2CC(C)(C(=O)Nc2ccc(Cl)cc2)O3)cc1 (stereo not drawn)	·	21*	-5	·	10	0
CCOC(=O)C1=C(c2ccccc2)N=c2s/c(=C\c3ccco3)c(=O)n2C1c1cccs1 (stereo not drawn)	6	-1	-8	4	·	·
Cc1ccc(NC(=O)Cn2c(=O)cnc3ccccc32)cc1S(=O)(=O)N1CCOCC1	1	-9	2	·	·	·
CCN1C(=O)[C@H]2[C@@H](c3ccc(C)cc3)N3C(=O)N(c4ccccc4)C(=O)[C@@]3(C)[C@H]2C1=O	-4	-9	-6	·	·	·
O=C(CSc1ccc([N+](=O)[O-])cc1)Nc1cccc(S(=O)(=O)N2CCOCC2)c1	11	41*	1	·	0	-1
CC(=O)ON=C1C=CC(=C(C#N)c2ccccc2)C=C1	·	26*	-8	·	35*	8
